Screening data from PubChem BioAssay.
ALOX15B inhib: inhibitors of human 15-lipoxygenase 2 (ALOX15B); O15296; purified 15hLO-2, xylenol orange hydroperoxide absorbance; Potency, µM (titrated, usually from 57.1 µM), for inactives: at the highest dose activity change, negative = inhibition, actives largely listed as inhibitors; hit rate 0.56% among 110,000; note: nearly all actives have a fitted effect of over 60% in size
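Purified human 15hLO-2 (50 nM final) preincubated with compounds 15 min at room temperature in 25 mM Hepes pH 7.5, 0.01% Triton X-100, then 45 uM arachidonic acid added for 90 min; hydroperoxide detected via ferrous/xylenol orange, 573/405 nm absorbance ratio.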
12-hLO inh: inhibitors of human 12-lipoxygenase (ALOX12). P18054. purified 12-hLO, xylenol orange hydroperoxide absorbance. Potency, µM (titrated, usually from 57.1 µM), for inactives: at the highest dose activity change, negative = inhibition, actives largely listed as inhibitors. hit rate 0.12% among 150,000. AID 1452; note: nearly all actives have a fitted effect of over 55% in size
Target sequence (P18054 whole entry, looked up): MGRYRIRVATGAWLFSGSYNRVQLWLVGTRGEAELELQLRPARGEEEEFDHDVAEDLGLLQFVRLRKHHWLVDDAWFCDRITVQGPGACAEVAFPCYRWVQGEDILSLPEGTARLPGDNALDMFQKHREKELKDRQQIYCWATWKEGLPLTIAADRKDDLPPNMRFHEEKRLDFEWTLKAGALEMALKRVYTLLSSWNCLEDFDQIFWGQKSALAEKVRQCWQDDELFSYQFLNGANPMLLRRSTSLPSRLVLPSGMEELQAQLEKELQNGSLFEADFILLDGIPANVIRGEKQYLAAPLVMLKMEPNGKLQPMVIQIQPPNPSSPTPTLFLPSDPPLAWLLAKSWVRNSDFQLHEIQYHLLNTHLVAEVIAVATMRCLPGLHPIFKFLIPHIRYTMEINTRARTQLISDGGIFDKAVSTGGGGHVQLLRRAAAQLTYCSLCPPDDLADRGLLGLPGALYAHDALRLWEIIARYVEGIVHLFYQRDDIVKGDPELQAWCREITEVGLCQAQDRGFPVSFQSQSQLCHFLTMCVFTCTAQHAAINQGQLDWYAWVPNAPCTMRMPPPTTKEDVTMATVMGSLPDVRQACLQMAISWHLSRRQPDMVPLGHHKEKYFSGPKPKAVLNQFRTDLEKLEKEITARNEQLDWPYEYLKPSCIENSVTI
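Lipoxygenase turnover measured by absorbance at 573 and 405 nm after Fe-XO development. Human 12hLO 150 nM, arachidonate 40 uM, pH 7.0 Hepes buffer with detergent; 15 min compound preincubation, 30 min reaction.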
* marks the source's active call; other numbers are inactive results; u = inconclusive; x = no result shown; [ ] = remark or other dose. The entries come from a sample that favours hits as a whole. Calls come from the whole dose curve; as a rule, active = well fitted curve in the direction sought with a large enough effect; inconclusive = small, poorly fitted or top-dose-only effect, or another doubt; inactive = no such curve, though single readings can be large; an effect the other way counts as inactive or inconclusive. % is set by controls: 0 for no effect and ±100 for the full control effect; potency is the fitted concentration of half-maximal effect.

SMILES | ALOX15B inhib | 12-hLO inh
COc1ccccc1CCn1c(=O)c(-c2cc(F)cc(F)c2)nc2cncnc21 | 5% | -7%
CCOc1cc(CNc2ccc(N3CCCC3)cc2)cc(Cl)c1OC | x | -9%
CN(C)c1ccc(N/C=C/C(=O)c2ccco2)cc1 | 25µM* | -15%
c1ccc(Cn2nc(-c3ccccc3)nc2-c2ccccc2)cc1 | x | -3%
COc1ccccc1-c1cncnc1NCCc1cnc[nH]1 | 46% | 7%
CC[C@](C)(CN(C)C)OC(=O)c1ccccc1 | 13%[25.6 µM] | -3%[25.6 µM]
C=CC1=C(C)/C(=C/c2[nH]c(Cc3[nH]c(/C=C4\NC(=O)C(C)=C4C=C)c(C)c3CCC(=O)O)c(CCC(=O)O)c2C)NC1=O | -12% | -14%
S=C(Nc1ccc(Oc2ccc(NC(=S)NC3CCCCC3)cc2)cc1)NC1CCCCC1 | x | 1.3µM*
COc1ccc(OC)c(C2SCCN2S(C)(=O)=O)c1 (centres undefined) | -2% | -3%
O=[N+]([O-])c1ccc(N2N=C(c3ccco3)CC2c2ccccc2)cc1 (centres undefined) | 13µM* | -9%
N[C@@H](CC1=CS(=O)(=O)c2ccc(Cl)cc21)C(=O)O | -7%[11.4 µM] | -6%[11.4 µM]
Cc1ccc(/C=N/NC(=O)CNC(=O)COc2ccccc2)cc1 | x | -6%
CC1=C(C(=O)OCc2ccccc2)C(c2ccc(C3CCCCC3)cc2)NC(=O)N1CCCCCC(=O)O (centres undefined) | 25µM* | -3%
CCOC(=O)c1ccc(COC(=O)c2ccc3c(c2)-c2ccccc2C3=O)cc1 | 9% | 6%
CCCCCCCCCCCCCc1ccco1 | 6% | 2%
COCC(=O)N1CCC[C@@]2(CCN(C(=O)Nc3cccc(C#N)c3)C2)C1 | -1% | 6%
S=C(NCCc1ccccc1)NCCc1ccccc1 | x | -16%
N#CCCn1c(=O)c(CCc2ccccc2)nc2cnc(Oc3cccc(Cl)c3)nc21 | -8% | -6%
O=c1c(-c2ccccc2)nc2cnc(Oc3cccc(Cl)c3)nc2n1C[C@H]1CCCO1 | 12% | x
c1cc(CSSCc2ccncc2)ccn1 | -10%[11.4 µM] | 0%[11.4 µM]
CCOC(=O)C1=C(Cc2ccc(C)cc2)C(=O)c2ccccc2C1=O | 10µM* | u
COC(=O)N1CCC2(CC1)CCN(c1ncccn1)CC2 | 6% | 11%
N#C/C(=C\c1ccc(O)c(O)c1)C(=O)NCCCCc1ccccc1 | 16µM* | u
Cc1ccc(S(=O)(=O)NNc2ccccc2)cc1 | u | 16µM*
COc1ccc(OC)c(C2CC(=O)N3CN(c4ccc(C)c(Cl)c4)CSC3=C2C#N)c1 (centres undefined) | u | -7%
SMILES | ALOX15B inhib | 12-hLO inh
CCOc1ccc(S(=O)(=O)N(CC(=O)N/N=C/c2ccc(-c3ccc([N+](=O)[O-])cc3)o2)c2ccccc2)cc1 | 13µM* | -19%
Cc1cc(Cl)ccc1N=c1ssnc1Cl | u | -23%
CC(C)(C)N1C(=O)Cc2c1nc(N)c1c(N)nc(N3CCCCC3CO)c(C#N)c21 (centres undefined) | 25µM* | u
CCNc1ncc2nc(-c3cccs3)c(=O)n(-c3ccc(OC)cc3)c2n1 | 0% | 3%
O=C(O)c1ccc(NC(=S)NC2CCCCC2)cc1 | x | -1%
O=c1cc(-c2cccc(O)c2O)oc2ccccc12 | 16µM* | u
Cc1cccc(CNc2nc(-c3ccc(C(=O)N(C)C)cc3)nc3ccccc23)c1 | 11% | -1%
CCOc1ccc(C(=O)NC(=S)Nc2ccc(NC(=O)CC)cc2)cc1[N+](=O)[O-] | x | -18%
Cc1ccc(S(=O)(=O)Nc2nc(C)c(NC(=O)Nc3ccc(Cl)cc3Cl)s2)cc1 | u | 7.1µM*
Cc1ccc(C2C(C#N)=C(N)SC(N)=C2C#N)c(C)c1 | 13µM* | u
